From PubChem
Most compounds without a hit are left out; they make up all but 19% or so of the library.
TDP1 cell CPT: DT40-hTDP1 cell growth loss with CPT; Potency, µM (top dose mostly 46.2 µM), for inactives: at the highest dose activity change, negative = growth inhibition, hits mostly inhibitors; chicken DT40 Tdp1-/-;hTDP1 cells + 20 nM CPT, ATP luminescence, 48 h; 420,000 compounds, 12% hits; also: potency is read from the fitted curve at half-maximal effect; nearly all actives have a fitted effect of over 55% in size
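Chicken DT40 Tdp1-/- cells stably complemented with human TDP1 were seeded at 400 cells/well in medium containing 20 nM camptothecin, exposed to pin-transferred compounds, and grown at 37 °C for at least 48 hr. Viability was read as ATP luminescence.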
IL-1B inflam inh: inhibitors of inflammasome signaling (IL-1 beta secretion); THP-1 LPS/ATP IL-1B secretion, AlphaLISA, 16 h; active compounds read low; activity change, % at 57.5 µM; 360,000 compounds, 4.7% hits; in the data active = activity change below about -50%; inconclusive = mostly about -30% to -49%
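THP-1 cells pretreated 1 hr with compounds (up to 57.5 uM final), then stimulated with LPS (250 ng/mL final) plus ATP (1.25 mM final); secreted IL-1B measured by AlphaLISA after 16 hr, decreased signal indicating inhibition.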
HT1080 IDH1KD tx: HT-1080 IDH1 knockdown cell toxicity (counter line); HT-1080 IDH1 knockdown viability, ATP luminescence, 48 h; Potency, µM (series often up to 46.1 µM), without a hit: at the top dose activity, negative = toxicity, most hits filed as cytotoxic; 360,000 compounds, 2% hits;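 also: potency is read from the fitted curve at half-maximal effect; 0% = DMSO wells and -100% = cell-free medium wells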
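Cytotoxicity counter-line: IDH1KD HT-1080, 48 h, CellTiter-Glo. Curves classed by r2, magnitude and activity.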
TDP1 cell noCPT: qHTS for Inhibitors of human tyrosyl-DNA phosphodiesterase 1 (TDP1): qHTS in cells in absence of CPT; AID 686978, 2013; 420,000 compounds, 15% hits; Potency, µM (doses to about 46.2 µM), for inactives: top-dose activity change, negative = growth inhibition, usual class: inhibitors; DT40 Tdp1-/- hTDP1 cells, no CPT, ATP luminescence, 48 h; also: potency is read from the fitted curve at half-maximal effect; nearly all actives have a fitted effect of over 55% in size
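Compound effects on proliferation are scored in DT40 Tdp1-/-;hTDP1 cells in the absence of CPT. ATP levels (CellTiter-Glo luminescence) are recorded after a ≥48 hr, 37 °C incubation.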
HT1080-NT tox: kills 2HG-producing HT-1080-NT fibrosarcoma cells. HT-1080-NT fibrosarcoma viability, CellTiter-Glo ATP luminescence, 48 h. Potency, µM (series often up to 46.1 µM), inactives show at the top dose activity, negative = less viability, hits mostly cytotoxic. 360,000 compounds, 1.6% hits. AID 686970;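 also: NT is the 2HG producing partner of a matched IDH1 knockdown line; potency is read from the fitted curve at half-maximal effect; 0% = DMSO-treated cells and -100% = media-only wells without cells; nearly all actives have a fitted effect of over 55% in size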
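Luminescent CellTiter-Glo readout after 48 hours of compound exposure at 37 degrees C defined viability of HT-1080-NT cells. Activity was normalized to DMSO wells and cell-free media wells; concentration-response curves were fitted and assigned curve classes.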
* hit, by the source's call; ? = inconclusive; nt = no result shown; [ ] = another dose, or the depositor's remark. Unless noted, calls follow the shape of the dose curve; as a rule, active = well fitted curve in the direction sought with a large enough effect; inconclusive = small, poorly fitted or top-dose-only effect, or another doubt; inactive = no such curve, though single readings can be large; an effect the other way counts as inactive or inconclusive. Unless noted, % is scaled to controls: 0 for no effect and ±100 for the full control effect.

SMILES	TDP1 cell CPT	IL-1B inflam inh	HT1080 IDH1KD tx	TDP1 cell noCPT	HT1080-NT tox
Cc1cc(C)n(/N=C/c2ccc(O)cc2)c(=O)c1C#N	-22.0%	-2.8	17.6%	-17.5%	16.0%
COc1ccc(S(=O)(=O)N2CCC(C(=O)NCc3ccncc3)CC2)cc1C	-3.6%	-3.4	4.0%	-15.4%	11.4%
CCC(C)(C)n1nnnc1CN(Cc1cc2cc(OC)ccc2[nH]c1=O)C1CCCC1	?	-53.3*	-25.4%	?	-19.3%
CCn1nnc2cc(C(=O)O)ccc21	-4.0%	-5.2	17.2%	-13.9%	16.9%
COc1ccc(-c2[nH]c(-c3ccc(F)cc3)nc2SCC(=O)NC2CCCC2)cc1	?	-14.2	-29.0%	?	-16.9%
COc1ccc(Cl)cc1NC(=O)Nc1ccc(Br)cn1	?	29.9	17.8µM*	?	?
Cc1ccc([N+](=O)[O-])c(C)[n+]1C	?	20.3	-10.5%	?	2.1%
CCN(CC)C1CCN(C(=O)c2cc(COc3ccccc3SC)on2)C1 (configuration not stated)	-11.7%	-0.2	-1.4%	0.6%	-3.2%
Cc1ccc(CC(=O)N2CCN(S(=O)(=O)c3ccccc3)CC2)cc1C	-24.2%	-5.5	-0.3%	?	-0.9%
CCCc1c(-c2cccc(F)c2)ncn1Cc1ccccc1OC	9.2µM*	19.0	?	8.2µM*	?
Cn1cc(CN2CCC(C3(c4ccccn4)NC(=O)N(CC4CCCO4)C3=O)CC2)c2ccccc21 (configuration not stated)	?	nt	nt	-19.9%	nt
C[C@@H]1CN([C@H](C)CO)C(=O)CCCn2nncc2CO[C@H]1CN(C)S(=O)(=O)c1ccc(Oc2ccccc2)cc1	-20.3%	17.6	-10.3%	?	-6.4%
Cc1ccc(N=c2oc3cc(O)ccc3cc2C(N)=O)cc1	8.2µM*	?	?	7.31µM*	?
COc1c(S(=O)(=O)N2CCCCC2)ccc2c(S(=O)(=O)N3CCCCC3)cccc12	16.4µM*	-23.1	5.6%	23.1µM*	7.4%
COc1cc(OC)c(OC)cc1/C=C1\SC(N2CCCCC2)=NC1=O	-26.0%	-17.5	-13.4%	?	-3.8%
COc1ccc(NC(=O)COC(=O)Cc2c(F)cccc2Cl)cc1	-18.7%	16.6	4.0%	5.5%	3.6%
O=c1ccc(Cc2ccccn2)n[nH]1	-16.1%	6.0	4.1%	-0.2%	8.6%
Cc1c(Cl)cccc1NC(=O)Cn1c(=O)nc(-c2ccccc2)c2ccccc21	?	nt	nt	16.4µM*	nt
Clc1ccccc1Nc1ncnc2c1nc1n2CCCCC1	8.2µM*	nt	nt	?	nt
N#Cc1c(Nc2ccc(Cl)cc2)s[nH]c1=O	14.6µM*	-72.5*	?	11.6µM*	-5.7%
O=C(COC(=O)c1ccc2ccccc2c1O)Nc1ccccc1	-1.8%	8.7	-12.1%	0.4%	-2.4%
Cc1ccc(-n2c(/C=C/c3c(C)n(C)c4ccccc34)nc3ccccc3c2=O)cc1	1.5%	nt	nt	-15.1%	nt
CCOC(=O)c1c(C)[nH]c(C(=O)OCC(=O)N(CC(C)C)c2c(N)n(Cc3ccccc3)c(=O)[nH]c2=O)c1C	?	-6.9	-2.0%	?	-4.3%
N#CCC(=O)N/N=C/c1ccc(N2N=C(c3ccccc3)CC2c2ccccc2)cc1 (configuration not stated)	23.1µM*	-7.4	-20.0%	18.4µM*	?
COc1ccc(C2CC(c3ccccc3)=NN2c2ccc(/C=N/NC(=O)c3ccncc3)cc2)cc1 (configuration not stated)	?	14.7	-20.6%	?	-13.7%
SMILES	TDP1 cell CPT	IL-1B inflam inh	HT1080 IDH1KD tx	TDP1 cell noCPT	HT1080-NT tox
Cn1c(=O)[nH]c(=O)c2c1ncn2CCCc1ccccc1	-8.4%	-5.5	1.6%	-1.9%	-1.6%
O=c1c(-c2ccc(O)cc2)coc2cc(O)cc(O)c12	13.3µM*	-3.3	-0.9%	11.9µM*	-3.2%
Cc1ccc(S(=O)(=O)NCc2ccc(C(=O)N3CCc4ccccc4C3)cc2)cc1	?	-22.8	17.0%	29.1µM*	1.6%
CCN(CC)c1cc(C)c2cc(NC(=O)c3ccc(Br)o3)ccc2n1	?	-65.8*	-21.9%	?	-15.4%
CSc1ccc(C(=O)C2CCCN(C(=O)CCc3c(C)nn(C)c3C)C2)cc1 (configuration not stated)	10.3µM*	-12.0	?	8.2µM*	13µM*
COCc1nc2c([nH]1)c(=O)n(C)c(=O)n2CC(C)C	1.5%	-9.3	11.5%	-5.8%	15.2%
Cc1ccc(-n2nc(C(=O)N(C)c3ccc(C)c(C)c3)c3c4ccccc4n(C)c3c2=O)cc1	16.4µM*	nt	nt	13µM*	nt
CC(OCC(O)CN(C)Cc1nc2ccccc2c(=O)[nH]1)c1ccc(Cl)cc1 (configuration not stated)	18.4µM*	?	?	?	-10.4%
CCCN(CC1CC1)C(=S)NC(=O)c1ccccc1C	-2.5%	-5.8	12.8%	-21.8%	11.8%
COc1ccc(N2CCN(c3ncnc4onc(C)c34)CC2)cc1	20.6µM*	nt	nt	16.4µM*	nt
O=C1NC[C@H](c2ccccc2)OC(=O)[C@@H](Cc2ccc(F)cc2)CC/C=C/C[C@H]1CC(=O)N(CCO)Cc1ccccc1	13µM*	-2.4	nt	11.6µM*	23.1µM*
COc1ccc(C(=O)N/C(=C\c2ccccc2)C(=O)Nc2ccccc2C(=O)O)cc1	-2.5%	-1.0	0.7%	10.0%	-3.8%
NC(=S)NN=C1c2ccccc2-c2cc(Br)ccc21	5.17µM*	-5.1	-26.6%	3.66µM*	-8.6%
CC1(C)Cc2ccccc2C(NNC(=O)c2ccccn2)=N1	18.4µM*	75.4	?	20.6µM*	-28.2%
CC(C)N1CCc2c(sc(NC(=O)c3ccc(S(=O)(=O)N(C)C4CCCCC4)cc3)c2C(N)=O)C1	?	nt	nt	18.4µM*	nt
CC1CC(C)CN(C(=O)CSC2=Nc3ccccc3C3=NC(Cc4c[nH]c5ccccc45)C(=O)N23)C1 (configuration not stated)	?	-12.9	-10.3%	16.4µM*	-7.0%
COCCNC(=O)c1cc(-c2ccccc2)n(CC2CC(c3ccc(OC)cc3)=NO2)n1 (configuration not stated)	?	-16.7	4.9%	?	-0.4%
CCOC(=O)C1(Cc2ccccc2)CCN(Cc2csc(C(C)=O)c2)CC1	-24.3%	-60.5*	-14.4%	?	-5.6%
C[C@@H](C(=O)NCC1CC1)[C@@H]1C[C@@]1(C)[C@@H](NC(=O)OCc1ccccc1)c1ccccc1	?	-1.1	0.6%	14.6µM*	-2.1%
O=C(O)c1cc(/C=C/C(=O)c2cc(F)ccc2O)c2c(c1)COCO2	-29.5%	-13.5	-7.0%	?	0.0%
